An excerpt weighted towards active compounds, which were near 4.1% of everything screened.
hgDAF-12 ag: hgDAF-12 agonism, primary luciferase screen; activation, % at 6.8 µM; HEK293 GAL4-hgDAF12 UAS-luciferase reporter, agonist luminescence; normalized to butyrate control; 370,000 tested, 1.8% active; AID 687014;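 active = activation above a cutoff set at the mean of all screened compounds plus 3 SD, cut at about 10% in these data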
hcDAF12 agonist: activators of H. contortus DAF-12 nuclear receptor. HEK293 hcDAF-12 lit1-tk-luc reporter, luminescence; 0% DMSO, 100% Δ7-dafachronic acid. activation, % at 6.8 µM. 370,000 tested, 1.4% active. AID 652067;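 active = activation above the mean of all tested compounds plus 3 SD, cut at about 5.5% in these data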
DAX1 inh-1: DAX1 (NR0B1) inhibition, primary screen. 370,000 tested, 1.1% active. inhibition, % at 6.8 µM. AID 652010. HEK293T StAR-luciferase reporter, SF-1/DAX-1 repression relief;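 active = inhibition above the mean over all tested compounds plus 3 SD, cut at about 3.6% in these data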;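 also: higher inhibition means more luminescence from relief of DAX-1 repression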
ssDAF12 agonist: activates DAF-12 receptor from parasite S. stercoralis; HEK293 ssDAF-12/GRIP1 lit1-tk-luc reporter, luminescence; % of 3 µM dafachronic acid response; activation, % at 6.8 µM; 370,000 tested, 1% active; AID 652126;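 active = activation above the mean over all tested compounds plus 3 SD, cut at about 0.9% in these data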
DAX1 inh-2: NR0B1 (DAX1) inhibition; AID 504766; P51843; HEK293 Gal4-DAX1 luciferase reporter, luminescence; 340,000 tested, 0.99% active; inhibition, % at 6.75 µM;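 active = inhibition above the mean over all tested compounds plus 3 SD, cut at about 4.2% in these data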;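 also: inhibition shows as a rise in luminescence from relieved DAX1 repression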
Target sequence (P51843 207-470 limits assumed): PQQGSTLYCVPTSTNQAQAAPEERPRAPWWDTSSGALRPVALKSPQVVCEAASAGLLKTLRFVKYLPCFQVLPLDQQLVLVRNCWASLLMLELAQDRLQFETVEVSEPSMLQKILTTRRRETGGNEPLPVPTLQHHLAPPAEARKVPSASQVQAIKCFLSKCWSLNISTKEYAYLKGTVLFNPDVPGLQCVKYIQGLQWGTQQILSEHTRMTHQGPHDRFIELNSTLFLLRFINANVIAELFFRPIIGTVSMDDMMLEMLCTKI
A number is an active result; n = inactive; x = not tested or not shown.

SMILES	hgDAF-12 ag	hcDAF12 agonist	DAX1 inh-1	ssDAF12 agonist	DAX1 inh-2
O=C1c2ccccc2CCC12N=NCC2c1ccc(Br)cc1 (configuration not stated)	n	n	n	n	n
C/C(=N\NC(=O)COc1ccc(C)cc1C(C)C)c1ccc(-n2ccnc2)cc1	11	n	n	n	n
CCOC(=O)C1CCN(C(=O)c2cc3cc4ccc(OC)cc4nc3o2)CC1	n	n	3.8	n	n
CC(=O)Nc1ccc(-c2cc3ccccc3o2)cc1	n	n	n	0.9	4.5
COc1cccc(C(=O)O/N=C(\N)c2ccncc2)c1OC	n	n	n	n	n
COc1ccccc1NC(=S)NNC(=O)c1ccccc1	10.7	n	n	n	n
CC(=Nc1ccccc1O)c1sc2ccccc2c1O	13	n	n	n	n
S=C(c1cccs1)N1CCCC1	n	n	n	n	n
Cc1csc(NC(=O)CSc2nnc(-c3ccccc3)o2)n1	n	5.7	4.3	n	n
Clc1nc2ccccc2nc1-c1ccccc1	n	n	n	n	n
O=C(C1CCC(Cn2c(=S)[nH]c3ccccc3c2=O)CC1)N1CCOCC1 (configuration not stated)	n	n	n	n	5.7
CCN(CC)S(=O)(=O)c1ccc(-c2nnc(SCC(=O)Nc3cc(OC)cc(OC)c3)o2)cc1	10.9	n	n	n	n
CCN(CC)c1ccc(C=NNC(=O)c2cc(-c3ccc(C)c(C)c3)n[nH]2)c(O)c1	n	n	n	n	x
O=C(Nc1ccc(F)cc1)C(c1ccccc1)N1CCN(C(=O)c2ccco2)CC1 (configuration not stated)	n	n	n	n	4.7
COc1ccc2nc(NC(=O)CN3CCOCC3)sc2c1	11.4	n	n	n	n
O=C1C=C(Nc2ccccc2C(=O)O)c2ccccc2C1=O	n	6.3	n	n	n
CC(C)CCNC(=S)Nc1ccc(F)cc1	n	n	n	n	n
O=C(NC1CCCCN(Cc2cccc(Cl)c2)C1=O)c1ccc(COc2ccccc2)cc1 (configuration not stated)	n	n	n	n	x
CC1CCC(NC(=O)C2CCN(c3cnccn3)CC2)CC1 (configuration not stated)	n	n	n	n	7.1
Cc1ccc(C(=O)OCC(=O)c2c[nH]c3ccccc23)cc1	n	6.5	n	1.9	n
CCN(CC)CCCn1c2c(c(SCC(=O)Nc3cccc4ccccc34)nc1=O)CCC2	n	n	3.8	n	n
COc1cccc(OC)c1C(=O)Nc1ccc2c(c1)Cc1ccccc1-2	n	6.4	n	n	n
COc1ccc(C(=O)NCCCc2ccccc2)cc1	10.6	n	n	n	x
Cc1ccc(OCC(=O)N2CCCc3ccccc32)cc1	n	n	n	n	n
N#C/C(=C\c1ccc(N2CCOCC2)o1)C(=O)NCC1CCCO1 (configuration not stated)	n	n	n	12.4	n
SMILES	hgDAF-12 ag	hcDAF12 agonist	DAX1 inh-1	ssDAF12 agonist	DAX1 inh-2
C/C(CC(=O)Nc1ccc(N(C)C)cc1)=N\NC(=O)c1ccc(F)cc1	n	n	n	n	n
O=C(COC(=O)CCc1ccc(S(=O)(=O)N2CCOCC2)cc1)Nc1ccccc1[N+](=O)[O-]	n	5.6	n	n	n
O=C(Cc1ccccc1)Nc1ccc2c(c1)CCC2	n	n	n	n	n
CCOC(=O)CCC(=O)N1CCNC(=O)C1	n	5.6	n	n	n
COC(=O)[C@]12C[C@H](CC(=O)N3CCCC3)C(=O)N(CCC3=CCCCC3)C1=C[C@H](C(C)(C)C)O[C@@H]2C	n	n	n	n	x
Cc1cc(Br)c2nc(-c3cccc(Br)c3)c(Cc3cccc(Cl)c3)n2c1	n	n	n	n	x
CC1CC(C)CN(C(=O)c2ccc3ccccc3c2)C1 (configuration not stated)	n	n	n	n	n
COc1ccc(C2OCCNC3C2C(=O)N(Cc2ccc(OC)cc2OC)C3Cc2ccccc2)cc1 (configuration not stated)	n	n	x	n	x
COC(=O)c1cn[nH]c1NC(=S)Nc1ccc(C)cc1Cl	n	n	4.2	n	n
Cc1ccc(NC(=O)O/N=C/c2ccc(N(C)C)cc2)cc1	13	n	n	n	n
O=C(CCl)N1c2ccccc2Oc2ccc3ccccc3c21	n	n	n	n	n
COc1ccc2c(C(c3ccccc3O)C3CCCN3S(=O)(=O)c3ccc(C)cc3)cn(C)c2c1 (configuration not stated)	n	n	n	n	x
Cc1ccc(Cc2c(C(C)(C)C)nc3cc(C)c(Br)c(C)n23)cc1	n	n	n	1.2	x
Cc1ccc(CN2CCN(Cc3c[nH]c4ccccc34)CC2CCO)o1 (configuration not stated)	n	n	n	n	n
O=C(COc1ccc(Br)cc1)NCc1cn2ccccc2n1	n	n	n	n	n
O=C(OCc1nc2ccccc2s1)c1ccc(Br)o1	n	n	n	n	4.6
Cc1cc(NC(=O)CSc2nc3c(C)cccc3cc2C#N)no1	n	n	n	n	n
COC(=O)C[C@H]1CC[C@H]2[C@H](COc3ccc(NC(=O)Nc4ccccc4F)cc3C(=O)N2C)O1	n	n	n	n	x
CN1C(=O)/C(=C/c2ccc(OCc3cccc(F)c3)cc2)NC1=S	n	n	n	1.4	n
C[C@H](O)[C@@H]1CN2CCc3c([nH]c4c(-c5ccc6c(c5)OCO6)cccc34)[C@@H]2C[C@@H]1N(C)C(=O)Nc1ccccc1	n	n	n	n	x
c1ccc(Nc2nc(-c3ccncc3)cs2)cc1	11.0	n	n	n	n
O=C(C[C@H]1C=C[C@@H](NS(=O)(=O)c2ccccc2)[C@@H](CO)O1)NCc1ccc(Cl)c(Cl)c1	n	n	n	n	x
CCCCC(=O)Nc1cc(C(=O)NCCc2ccccc2)ccc1Cl	n	n	4.4	n	n
COC(=O)[C@]12C[C@H](CC(=O)NCCCCc3ccccc3)C(=O)N(CCc3ccc(OC)c(OC)c3)C1=C[C@H](C(C)(C)C)O[C@@H]2C	n	n	n	n	x
O=C(Nc1ccc(F)cc1)c1cc2ccccc2o1	n	6.5	n	1.6	4.3
SMILES	hgDAF-12 ag	hcDAF12 agonist	DAX1 inh-1	ssDAF12 agonist	DAX1 inh-2
CCCc1[nH]n(-c2ccc(F)cc2)c(=O)c1C=NCC1CCCO1 (configuration not stated)	n	n	n	n	n
O=C(Nc1ccc(Cl)c(Cl)c1)c1cccc2c1-c1ccccc1C2=O	n	n	n	n	x
CCOC(=O)C1(Cc2cccc(OC)c2)CCCN(C(=O)c2cc(CC(C)C)[nH]n2)C1 (configuration not stated)	n	n	3.8	n	n
O=C1C=CC(c2c[nH]c3ccccc23)CC1 (configuration not stated)	n	n	n	n	x
C(#Cc1ccc2c(c1)COc1c3ccccc3nn1-2)c1ccccc1	n	n	n	n	n
CNC(=S)N/N=C/c1ccc2c(c1)OCCO2	n	n	n	n	n
Cn1c(/C=C/c2ccccc2[N+](=O)[O-])nc2ccccc2c1=O	n	n	n	n	4.5

Assay outcomes deposited in PubChem by The Scripps Research Institute Molecular Screening Center.
